Measurements from PubChem BioAssay.
The source made the active and inactive calls.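 How the source made its calls: active means growth inhibition above 50% at the single 2 µM test dose, taken to imply half-maximal potency below 2 µM; inactive means the rest.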

Experiment: antimalarial activity against Dd2 strain (AID 2302);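 further: 0% = DMSO untreated growth and 100% = chloroquine plus artemisinin killed control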
Details: P. falciparum Dd2 in RBCs, LDH growth readout, 72 h; at 2 µM; stronger effect = higher value

Growth inhibition, active:
CC(=O)N(C)c1cccc(C(=O)Nc2ccc(-c3cccc(-c4nc5c(C)cccc5[nH]4)c3)cc2)c1 68%, Cc1ncc([N+](=O)[O-])n1CCOC(=O)NC(Nc1ccc(Br)cc1)C(Cl)(Cl)Cl (stereo unspecified) 102%, Cc1onc(-c2c(F)cccc2Cl)c1C(=O)Nc1ccccc1I 52%, O=C(NCCc1ccc(Cl)c(Cl)c1)C1CCCN(C(=O)c2ccc(O)c(-c3ccc(Cl)c(Cl)c3)c2)C1 (stereo unspecified) 65%, CCc1ccc(C(=O)NC(=O)c2ccccc2O)cc1 84%, N#Cc1ccc(N2CCN(C(=O)c3cccc(-c4noc(C(F)(F)F)n4)c3)CC2)nc1 58%, CCCCN(CCCC)CCC(O)C(=Cc1ccc(Cl)cc1Cl)c1ccc(C(F)(F)F)cc1N (stereo unspecified) 99%, CN1CCN(c2ccnc3ccc(NC(=O)Nc4cccc5c(-c6ccncc6)cccc45)cc23)CC1 100%, COc1ccccc1C1CCN(C2CCC(NC(=O)c3cc(-c4ccc(Cl)cc4)cs3)CC2)CC1 (stereo unspecified) 100%, NC(=O)c1ccc(-n2cnc3cc(F)ccc32)cc1OCc1ccccc1C(F)(F)F (tested in a mixture with another compound) 93%, COc1cc2nc(N3CCC(CNC(=O)c4ccc(-c5ccc(C#N)cc5C)cc4)CC3)nc(N)c2cc1OC 99%, COc1ccccc1Cn1ccnc1SCC(=O)Nc1cccc(C(F)(F)F)c1 73%, c1ccc(CCNCc2ccc(-c3cccc(-c4nc5ccccc5[nH]4)c3)cc2)nc1 87%, c1ccc(CNc2cc(-c3ccccn3)nc(-c3ccccn3)n2)cc1 89%

Growth inhibition, inactive:
O=C(Nc1cccc(Cl)c1Cl)NC1CCN(Cc2cccc(O)c2)CC1 1%, CC(=O)Nc1cccc(C(=O)Nc2cccc(-c3ccc(-c4nc5c(C)cccc5[nH]4)cc3)c2)c1 12%, CCOC(=O)NC1=NC(C)(C)N(OCc2ccc(Cl)c(Cl)c2)C(NC(=O)OCC)=N1 4%, O=S(=O)(Nc1cccc(CCN2CCCCC2CCN2CCCC2)c1)c1ccc(-c2ccccc2)cc1 (stereo unspecified) 5%, COc1cc2nc(NCc3nc4ccccc4[nH]3)nc(N)c2cc1OC 10%, CC(C)Sc1nc2c(c(=O)n1Cc1ccco1)C1(CCCC1)Cc1ccccc1-2 10%, c1ccc(OCCCCN2CCCCC2)cc1 1%, O=C(/C=C/c1ccc(Cl)c(Cl)c1)NCCCCCCN1CCN(C(=O)Nc2cc(F)cc(F)c2)CC1 -1%, CN(Cc1cccc(F)c1)C1CCN(c2cc(NC(=O)c3cccc(F)c3)ccn2)CC1 13%, COc1ccc2ncc(C#N)c(CCN3C[C@H](CNCc4ccccc4)[C@H](O)C3)c2n1 24%, O=C(Nc1cccc(CN2CCCN(Cc3cccc(O)c3)CC2)c1)c1ccc2ccccc2c1 42%, CCCNCc1ccc(-c2ccc(CN(CCOC)C(=O)c3cnc(C)cn3)cc2)nc1 14%
